# Screening results from PubChem.
# HP1b binding inh: inhibitors of HP1-beta chromodomain binding to methylated histone tails. hit rate 0.56% among 390,000. Potency, µM (series often up to 114 µM), inactives show at the top dose activity change, negative = inhibition, hits mostly inhibitors. AlphaScreen HP1-beta / biotin-H3K9me3 peptide binding. P83916; further: potency means the concentration at half of the fitted maximal effect; nearly all actives have a fitted effect of over 70% in size
# Target sequence (P83916 whole entry, looked up): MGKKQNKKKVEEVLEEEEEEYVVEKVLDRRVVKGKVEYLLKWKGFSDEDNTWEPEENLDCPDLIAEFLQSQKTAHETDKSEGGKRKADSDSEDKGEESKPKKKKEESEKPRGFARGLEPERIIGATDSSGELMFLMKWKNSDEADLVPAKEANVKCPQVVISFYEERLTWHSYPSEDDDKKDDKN
#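 HP1-beta protein (50 nM final) preincubated 30 min at room temperature with biotinylated H3(1-18)K9me3 peptide (50 nM) in PBS pH 7.4, 0.01% Tween-20, then compound added for 30 min. AlphaScreen streptavidin donor/nickel chelate acceptor beads (10 ug/mL final), 30 min dark, luminescence read.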
# PI5P4K alpha inh: blocks human PI5P4K alpha kinase activity. max response, %. hit rate 1.2% among 330,000. PI5P4Kalpha enzyme, ADP-Glo luminescence, 60 min; hits give low values. P48426; active means max response of -50% or lower; inconclusive means between -30% and -50%; inactive means -30% or higher; further: value at the top dose of about 77 µM; on the % scale 0 is the no-effect control and ±100 the full control effect
#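 Enzyme plus substrate dispensed, test compounds pinned in, then ATP (5 microM final) added. After 60 min at RT, ADP-Glo reagent 1 for 45 min and reagent 2 for 30 min preceded luminescence imaging.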
# BAZ2B block: blocks human BAZ2B | AlphaScreen BAZ2B-H3K14Ac peptide displacement | Potency, µM (highest dose often 114 µM), without a hit: top-dose activity change, negative = inhibition, hits mostly inhibitors | hit rate 4.4% among 360,000; further: potency means the concentration at half of the fitted maximal effect; on the % scale 0 is the no-effect control and ±100 the full control effect; nearly all actives have a fitted effect of over 60% in size
#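 AlphaScreen luminescence quantifies BAZ2B engagement of H3K14Ac peptide; the protein and biotinylated peptide are both at 50 nM final, buffer PBS pH 7.4 with 0.01% Tween-20, all steps at room temperature.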
# L3MBTL1 block: blocks human L3MBTL1; AlphaScreen L3MBTL1–H3K9me1 peptide binding; Q9Y468; Potency, µM (series often up to 57.1 µM), inactives show at the top dose activity, negative = inhibition, most hits filed as inhibitors; hit rate 0.66% among 230,000; further: potency means the concentration at half of the fitted maximal effect; on the % scale 0 is the no-effect control and ±100 the full control effect; nearly all actives have a fitted effect of over 60% in size
#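 AlphaScreen assay: L3MBTL1 (50 nM final) was preincubated 30 min at room temperature with biotinylated H3(1-15)K9me1 peptide (75 nM final), then 30 min with library compounds; streptavidin donor and nickel chelate acceptor beads (10 ug/mL final) added, 30 min dark.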
# JMJD2A Tudor: inhibitors of human JMJD2A Tudor domain; O75164; AlphaScreen JMJD2A-Tudor / H3K4me3 peptide binding; Potency, µM (highest dose often 114 µM), inactives show at the top dose activity change, negative = inhibition, most hits filed as inhibitors; hit rate 4.4% among 390,000; further: potency means the concentration at half of the fitted maximal effect; on the % scale 0 is the no-effect control and ±100 the full control effect; nearly all actives have a fitted effect of over 50% in size
# G9a inh: blocks human histone lysine methyltransferase G9a | G9a H3K9 monomethylation, AlphaScreen, 2 h | Potency, µM (top dose mostly 102 µM), without a hit: at the highest dose activity, negative = inhibition, usual class: inhibitors | hit rate 8.8% among 350,000 | AID 504332; further: potency means the concentration at half of the fitted maximal effect; on the % scale 0 is the no-effect control and ±100 the full control effect; nearly all actives have a fitted effect of over 75% in size
# Target sequence (Q96KQ7 913-1193 limits assumed): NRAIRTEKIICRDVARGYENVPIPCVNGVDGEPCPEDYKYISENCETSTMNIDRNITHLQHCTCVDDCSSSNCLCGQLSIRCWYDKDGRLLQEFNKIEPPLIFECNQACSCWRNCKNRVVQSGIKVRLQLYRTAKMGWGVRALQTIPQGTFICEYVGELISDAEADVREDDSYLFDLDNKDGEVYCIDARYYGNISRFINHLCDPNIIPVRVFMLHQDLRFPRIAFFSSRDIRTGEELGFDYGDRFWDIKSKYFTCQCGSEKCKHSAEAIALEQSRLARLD
#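 AlphaScreen read-out: biotin-H3K9 peptide (500 nM) methylation by 20 nM enzyme with 20 uM SAM, 2 h at room temperature after 15 min compound preincubation; anti-monomethyl H3K9 antibody plus donor/acceptor beads, 10 min dark.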
# Starred values were filed as active, the others as inactive; ? = inconclusive; . = no result shown; [ ] = another dose, or the depositor's remark. A selection: hits, their analogues and other compounds. The true share with any hit is near 11%. Unless noted, the call rests on the fitted dose curve; in most records, active means well fitted inhibition curve with a large enough effect; inconclusive means small, poorly fitted or top-dose-only effect; inactive means no such curve, though single readings can be large or run the other way.
SMILES,HP1b binding inh,PI5P4K alpha inh,BAZ2B block,L3MBTL1 block,JMJD2A Tudor,G9a inh
CN(C)S(=O)(=O)c1cccc(NC(=O)c2ccc(S(=O)(=O)N3CCCCC3)cc2)c1,18.9%,14.0,7.1%,-0.4%,89.1µM*,?
O=C(COc1ccccc1)N/N=C/c1ccc([N+](=O)[O-])o1,39.0%,-55.1*,-11.6%,-5.3%,-15.1%,-26.3%[59 µM]
O=c1ccc2ccc(Oc3ccc(Cl)cc3[N+](=O)[O-])cc2o1,-20.5%,0.3,?,.,?,31.6µM*
Cn1c(CNc2ccccc2)nc2ccccc21,37.8%,-2.8,-9.8%,3.1%,-17.0%,-25.7%
O=S(NCc1ccccc1)C12CC3CC(CC(C3)C1)C2 (stereo not given),17.7%,.,7.6%,.,-14.3%,-26.2%[12.7 µM]
Cc1ccc(S(=O)(=O)N2C[C@H]3C(=O)C[C@@H]4C(=O)N(c5ccccc5)C(=O)[C@@H]4[C@@H]3C[C@H]2c2cccc(Cl)c2)cc1,.,-6.9,.,.,.,.
O=C(c1ccc2c(c1)OCO2)n1nnc2ccccc21,.,.,-16.9%,6.0%,.,44.7µM*
O=[N+]([O-])c1cccnc1N1CCN(c2ccc(F)cc2)CC1,44.7µM*,-2.1,39.8µM*,-4.2%,25.1µM*,44.7µM*
Cc1nc(C)c(-c2csc(Nc3ccc(F)cc3)n2)s1,?,9.9,?,-14.6%,?,20µM*
CC(=O)Nc1ccc(NC(=O)CCCn2nc(C)c3sc4ccccc4c3c2=O)cc1,45.1%,.,3.5%,.,-1.0%,-46.3%[59 µM]
O=C1CC(c2ccco2)CC(O)=C1C=Nc1ccccc1-c1ccccc1 (stereo not given),34.8%,4.5,-11.3%,.,-15.1%,9.8%[59 µM]
COc1cc(C(=O)NCC(=O)N/N=C(\C)Cc2ccccc2)cc(OC)c1OC,39.1%,0.0,-19.9%,.,-14.3%,10.8%
O=C(O)c1cc(N=Nc2c(O)ccc3ccccc23)cc(C(=O)O)c1,?,?,?,-6.3%,28.2µM*,?
CN(C)C=NC1=NN(c2cccc(C(F)(F)F)c2)CC1,-12.7%,16.0,?,-11.6%,?,2.24µM*
C/C(CC(=O)Nc1ccc(N(C)C)cc1)=N\NC(=O)c1ccc([N+](=O)[O-])cc1Cl,?,-11.7,?,?,?,44.7µM*
Cc1cccc(C(=O)n2cnnc2N)c1,32.9%,-4.0,-27.3%,3.1%,-4.2%,22.4µM*
CCCC[C@@H](C=O)NC(=O)[C@H](CC(C)C)NC(=O)OCc1ccccc1,.,.,.,.,.,-32.4%[59 µM]
O=C(OCC#CCSc1nnc(-c2cccc3ccccc23)o1)c1ccncc1,.,.,.,.,-6.1%,.
COc1ccc(/C=C/C(=O)NC(=S)Nc2ccc(S(=O)(=O)Nc3cc(C)on3)cc2)cc1,-7.0%,?,-25.5%,.,-27.8%,39.8µM*
Cc1cccc(-c2nc(Cn3c(SCc4cc(C)ccc4C)nc4ccncc43)c(C)o2)c1,28.9%,.,-23.9%,.,-29.2%,5.6%[59 µM]
CCc1ccc(NS(=O)(=O)c2ccc3[nH]cc(C(=O)NC4CCCC4)c(=O)c3c2)cc1,1.9%,.,.,.,?,?
CCN(CC)C(=O)c1cccnc1,.,.,.,.,.,2.6%[12.7 µM]
CCn1nnc(NC(=O)c2cccnc2)n1,-18.0%,-9.6,-30.0%,-0.5%,-4.8%,39.8µM*
Oc1[nH]c2ccccc2c1C1=NCCCC1,-24.3%,-1.9,50.1µM*,-8.1%,?,?
CCCNC(=O)[C@H]1O[C@@H]1C(=O)N[C@H](C(=O)N1CCC[C@H]1C(=O)OC)[C@@H](C)CC,.,.,.,.,.,40.9%[59 µM]
SMILES,HP1b binding inh,PI5P4K alpha inh,BAZ2B block,L3MBTL1 block,JMJD2A Tudor,G9a inh
CCc1ccc(CNC(=O)C2CCCN(c3nnc(C)c4c(C)n(-c5ccccc5)nc34)C2)cc1 (stereo not given),43.2%,-4.0,79.4µM*,.,?,?
COC(=O)C1=C(C)N(CCCC(=O)O)C(=O)NC1c1ccc(-c2ccccc2)cc1 (stereo not given),33.8%,-74.7*,-9.5%,2.5%,2.9%,13.1%
CCOc1ccc(N=C2NC(=O)S/C2=C\c2ccc(OC)cc2)cc1,0.2%,.,?,.,28.2µM*,?
COc1cc(Cn2ccnc2)c(OC)cc1Cn1ccnc1,6.4%,.,79.4µM*,-15.6%,-35.3%,?
COc1ccccc1-c1nn2c(-c3ccco3)nnc2s1,0.0%,.,?,?,?,?
Cc1cccc(NC(=O)CCc2nc3sc4c(c3c(=O)[nH]2)CCCC4)c1,37.3%,0.9,0.2%,3.1%,-6.2%,2.2%[59 µM]
COc1cc(-c2ccc3ncnc(NCc4cccs4)c3c2)cc(OC)c1OC,.,.,.,.,-16.3%,.
Cc1ccccc1NC(=O)CSc1ccc(-c2ccco2)nn1,11.2%,-21.2,-33.7%,-7.8%,-26.4%,-19.1%[59 µM]
O=S(=O)(c1ccc(=S)[nH]c1)N1CCCCCC1,32.2%,-2.4,1.4%,8.7%,4.1%,?
Cc1ccc(NC(=O)Cc2nc(CCl)cs2)cc1,19.4%,-15.4,-34.1%,9.1%,?,8.91µM*
Cc1ccc(C(=O)Nc2nc(-c3ccccn3)cs2)cc1S(=O)(=O)N1CCOCC1,-29.6%,?,25.1µM*,?,-96.1%,?
OC1(c2ccccc2)CN(c2ccccc2)C2=[N+]1CCS2 (stereo not given),0.8%,-3.0,39.8µM*,-9.8%,-20.1%,-23.4%[59 µM]
O=C(Sc1n[nH]c(=O)[nH]c1=O)c1ccccc1,?,-74.5*,.,.,7.08µM*,.
COC(=O)c1ccccc1Nc1ccccc1,168.8%,.,172.3%,23.6%,131.1%,75.3%[59 µM]
COCc1nnc(NC(=O)C2CC(=O)N(C3CCCC3)C2)s1 (stereo not given),-10.3%,2.2,-0.5%,.,-6.2%,28.2µM*
Cc1ccc(N2C(=O)C(CC(=O)Nc3cccc(F)c3)N(CCc3ccccc3F)C2=O)cc1 (stereo not given),29.7%,.,-38.1%,.,-6.0%,33.6%[59 µM]
Cc1ccc(N2CCOCC2)c2c1C(=O)c1ccccc1C2=O,12.6µM*,0.7,14.1µM*,14.1µM*,31.6µM*,3.55µM*
COCCCN(C(=O)c1cc2c(s1)CCC2)c1c(N)n(Cc2ccccc2)c(=O)[nH]c1=O,0.9%,?,?,?,-26.9%,-41.7%
COCC(C)n1c(COc2ccccc2F)nnc1SCC(=O)Nc1oc(C)c2c(C)n[nH]c(=O)c12 (stereo not given),42.9%,-15.5,-18.2%,7.0%,-11.7%,10µM*
Cc1cnc(CNc2ccnc(-c3ccccc3C(F)(F)F)n2)cn1,.,.,.,.,.,2.8%[0.501 µM]
Cc1ccc(C)c(CSc2nc3ccncc3n2CC(=O)Nc2ccc(N(C)C)cc2)c1,-9.4%,.,?,.,?,5.01µM*
